Values joined by “and” are separate entries in the source; they are usually repeats but may differ in a detail not shown here. Identical values can stand only once. Inconclusive results are not listed. Active and inactive are the calls of the source. How the source made its calls, unless noted: active means hit-call score of the fitted dose curve at least 0.9, where 1 is the maximum; inconclusive means response in the unintended direction; inactive means score below 0.9.
Experiments:
[1] = system: Thyroperoxidase (TPO), gene 54314; assay: CCTE_Simmons_AUR_rTPO: CCTE's Amplex UltraRed Assay for Thyroperoxidase (TPO) Inhibition, Simmons Lab (AID 2283662);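 on AC50: potency for loss of signal meaning inhibition of peroxidase activity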
Procedure, shortened: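 Endpoint is decreased Amplex UltraRed fluorescence after a 30-min, 37C reaction of rat thyroid microsomes with 300 uM H2O2. Eight test concentrations (5 nM–87.5 uM final) in 0.5% DMSO, three biological replicates each.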

[2] = CCTE_Simmons_CellTiterGLO_HEK293T: Viability Assessment in CCTE's Assays for Thyroperoxidase (TPO) Inhibition, Simmons Lab (AID 2283665);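 on AC50: cells exposed to compound for 24 h before readout; actives reduce ATP signal below DMSO vehicle meaning cytotoxicity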
Procedure, shortened: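 ATP depletion measured in HEK293T cells after 24 h dosing (8 concentrations, 5 nM–87.5 uM final; DMSO 0.5%) using CellTiter-Glo luminescence; curves fit for loss of signal against DMSO baseline.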

[3] = Tanguay_ZF_120hpf_YSE_legacy: (Legacy) Oregon State University Tanguay Lab 120 Hour Post-fertilization zebrafish Assay for Yolk Sac Edema (AID 2283634)
Procedure, shortened: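 Readout: presence or absence of yolk sac edema at 120 hpf, fitted upward against DMSO controls. Exposure ran statically from 6 hpf in dechorionated embryos kept at 28C.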

[4] = Tanguay_ZF_120hpf_AXIS_legacy: (Legacy) Oregon State University Tanguay Lab 120 Hour Post-fertilization zebrafish Assay for Body Axis Malformation (AID 2283635);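 further: potency for an increased fraction of larvae scored with body axis malformation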
Procedure, shortened: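 Static 6–120 hpf chemical exposure of dechorionated wild-type 5D zebrafish, one per well at 28C; morphology endpoint scored binary at 120 hpf relative to DMSO control.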

[5] = Tanguay_ZF_120hpf_EYE_legacy: (Legacy) Oregon State University Tanguay Lab 120 Hour Post-fertilization zebrafish Assay for Eye Malformation (AID 2283636);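 further: binary presence or absence of eye malformation scored by brightfield in 120 hpf larvae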
Procedure, shortened: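 Static waterborne exposure of dechorionated zebrafish embryos (strain Tropical 5D), 6 to 120 hpf, sealed plates at 28C, 0.64% DMSO vehicle. Eye malformation is scored as a binary endpoint, with gain of signal analysed relative to DMSO.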

[6] = Tanguay_ZF_120hpf_SNOU_legacy: (Legacy) Oregon State University Tanguay Lab 120 Hour Post-fertilization zebrafish Assay for Snout Malformation (AID 2283637)
Procedure, shortened: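 Dechorionated zebrafish, individually housed from 6 hpf in covered, sealed wells at 28C with 0.64% DMSO vehicle, were examined at 120 hpf for snout malformation. Responses were binary and analysed positive-direction relative to DMSO.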

[7] = Tanguay_ZF_120hpf_JAW_legacy: (Legacy) Oregon State University Tanguay Lab 120 Hour Post-fertilization zebrafish Assay for Jaw Malformation (AID 2283638)
Procedure, shortened: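 Static waterborne exposure of dechorionated wild-type (Tropical 5D) zebrafish from 6 to 120 hpf at 28C, 0.64% DMSO vehicle; 5uM trimethyltin chloride served as positive control. Jaw morphology recorded as binary at 120 hpf.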

[8] = Tanguay_ZF_120hpf_OTIC_legacy: (Legacy) Oregon State University Tanguay Lab 120 Hour Post-fertilization zebrafish Assay for Otic Vesicle Malformation (AID 2283639)
Procedure, shortened: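 Wild-type zebrafish larvae, whole-embryo exposure from early stage to 120 hpf at 28C. Binary brightfield scoring of otic vesicle morphology, fitted in the positive direction against the DMSO baseline.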

[9] = Tanguay_ZF_120hpf_PE_legacy: (Legacy) Oregon State University Tanguay Lab 120 Hour Post-fertilization zebrafish Assay for Pericardial Edema (AID 2283640)
Procedure, shortened: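 Read-out is the presence or absence of pericardial edema at 120 hpf under brightfield, with gain of signal fitted against DMSO controls. Larvae (5D wild-type) were statically exposed at 28C with 0.64% final DMSO.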

[10] = Tanguay_ZF_120hpf_BRAI_legacy: (Legacy) Oregon State University Tanguay Lab 120 Hour Post-fertilization zebrafish Assay for Brain Malformation (AID 2283641)
Procedure, shortened: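 Brain malformation in Tropical 5D zebrafish was recorded as a binary endpoint after static compound exposure from early development to 120 hpf at 28C. Activity was analysed against DMSO as negative control.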

[11] = Tanguay_ZF_120hpf_SOMI_legacy: (Legacy) Oregon State University Tanguay Lab 120 Hour Post-fertilization zebrafish Assay for Somite Malformation (AID 2283647)
Procedure, shortened: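 5D WT zebrafish; chorion removed 4 hpf; 1 embryo/well from 6 hpf; static exposure to 120 hpf, 28C, 0.64% DMSO final. Endpoint: somite malformation, binary, brightfield. Mortality excluded.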

[12] = Tanguay_ZF_120hpf_PFIN_legacy: (Legacy) Oregon State University Tanguay Lab 120 Hour Post-fertilization zebrafish Assay for Pectoral Fin Malformation (AID 2283648);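 further: each larva judged yes or no for fin defect by brightfield with dead larvae skipped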
Procedure, shortened: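 Scoring of pectoral fin malformation was binary, made at 120 hpf on larvae exposed statically from 6 hpf after enzymatic chorion removal. Activity was fitted upward relative to DMSO controls at 0.64% (vol/vol).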

[13] = Tanguay_ZF_120hpf_CFIN_legacy: (Legacy) Oregon State University Tanguay Lab 120 Hour Post-fertilization zebrafish Assay for Caudal Fin Malformation (AID 2283649)
Procedure, shortened: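 Embryos were collected from Tropical 5D wild-type adults and dechorionated at 4 hpf. At 6 hpf each was exposed, one per well, at 0.64% DMSO and 28C. At 120 hpf fin morphology was scored; dead embryos were excluded.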

[14] = Tanguay_ZF_120hpf_PIG_legacy: (Legacy) Oregon State University Tanguay Lab 120 Hour Post-fertilization zebrafish Assay for Pigmentation Malformation (AID 2283650)
Procedure, shortened: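 Endpoint is incidence of abnormal pigmentation at 120 hpf in dechorionated 5D zebrafish exposed singly from 6 hpf at 28C, DMSO vehicle at 0.64%. Embryos dying by 24 or 120 hpf are excluded from scoring.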

[15] = Tanguay_ZF_120hpf_SWIM_legacy: (Legacy) Oregon State University Tanguay Lab 120 Hour Post-fertilization zebrafish Assay for Swim Bladder Malformation (AID 2283654);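 further: swim bladder malformation in each larva scored yes or no under brightfield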
Procedure, shortened: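 Static waterborne exposure of single dechorionated Tropical 5D zebrafish embryos, 6–120 hpf, 28C, 0.64% DMSO final. Read-out: swim bladder malformation, present/absent, relative to DMSO negative control; trimethyltin chloride 5uM served as positive control.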

[16] = Tanguay_ZF_120hpf_TRUN_legacy: (Legacy) Oregon State University Tanguay Lab 120 Hour Post-fertilization zebrafish Assay for Truncated Body (AID 2283655)
Procedure, shortened: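 5D wild-type larvae; pronase dechorionation; static exposure 6→120 hpf, 28C; DMSO 0.64% final; 5uM trimethyltin chloride positive control. Readout: presence/absence of truncated body, analyzed relative to DMSO.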

[17] = Tanguay_ZF_120hpf_NC_legacy: (Legacy) Oregon State University Tanguay Lab 120 Hour Post-fertilization zebrafish Assay for Notochord and Tail Malformation (AID 2283656)
Procedure, shortened: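 Binary notochord-distortion calls, made by brightfield inspection, form the read-out; activity is fitted in the positive direction against DMSO. Exposure ran statically from 6 to 120 hpf at 28C with 0.64% DMSO.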

[18] = Tanguay_ZF_120hpf_TR_legacy: (Legacy) Oregon State University Tanguay Lab 120 Hour Post-fertilization zebrafish Assay for Touch Response (AID 2283667)
Procedure, shortened: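 Readout is presence or absence of touch response in 120 hpf zebrafish larvae, assessed by brightfield observation after continuous static exposure at 28C. Final vehicle was 0.64% (vol/vol) DMSO.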

[19] = STM_H9_OrnithineISnorm_perc: Stemina devTOX quickPredict H9 human embryonic stem cell (hESC)-based Assay for Ornithine (ORN) Metabolite Biomarker, Normalized (AID 2283712; active means hit-call score of the fitted dose curve at least 0.9, where 1 is the maximum; inactive means score below 0.9;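 further: ornithine released into spent medium during last day measured by mass spectrometry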)
Procedure, shortened: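 Metabolite endpoint from spent media of pluripotent H9 cells treated 72 h with daily re-feeding; ornithine measured by UPLC-HRMS against its 13C spike-in and referenced to the median 0.1% DMSO vehicle response.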

[20] = STM_H9_CystineISnorm_perc: Stemina devTOX quickPredict H9 human embryonic stem cell (hESC)-based Assay for Cystine (CYSS) Metabolite Biomarker, Normalized (AID 2283713; active means hit-call score of the fitted dose curve at least 0.9, where 1 is the maximum; inactive means score below 0.9)
Procedure, shortened: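 Normalized cystine level in conditioned medium from the final 24h of a 72h treatment of pluripotent H9 cells (daily media and compound renewal). Quantified by UPLC-HRMS with C13-labeled internal standard; scaled to median of 0.1% DMSO vehicle wells.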

With Cc1cc(C)nc(NS(=O)(=O)c2ccc(N)cc2)n1 the AC50 [1] was 14.3 µM (active).

For Cc1ccc(S(=O)(=O)Oc2ccc(N=Nc3ccc(-c4ccc(N=Nc5c(O)ccc6cc(S(=O)(=O)O)cc(S(=O)(=O)O)c56)c(C)c4)cc3C)cc2)cc1, the AC50 [1] was 18.2 µM (active) and the AC50 [2] was 18.3 µM (active).

With [O-]n1ccccc1=S.[O-]n1ccccc1=S.[Zn+2] the AC50 [1] was 3.72 µM (active) and the AC50 [2] was 2.57 µM (active).

With CCc1ccc(O)cc1 the outcome [1] was “inactive”.

For COc1ccc(N=Nc2cc(C)c(N=Nc3ccc(S(=O)(=O)O)cc3)cc2OC)cc1, the AC50 [1] was 53.9 µM (active) and the AC50 [2] was 77.9 µM (active).

In the case of CSCCC=O, the AC50 [1] is reported as 43.8 µM (active).

With O=c1c(O)c(-c2ccc(O)cc2)oc2cc(O)cc(O)c12 the AC50 [1] was 0.0805 µM (active) and the outcome [2] was “inactive”.

With O=C(O)c1ccc(O)cc1 the AC50 [1] was 35.3 µM (active) and the outcome [2] was “inactive”.

With CCCCCCCCc1ccc(S(=O)(=O)O)cc1 the AC50 [1] was 43.8 µM (active) and the AC50 [2] was 83.5 µM (active).

In the case of CCCCC(CC)COC(=O)c1ccc(O)cc1 (configuration not stated), the AC50 [1] is reported as 44.7 µM (active) and the AC50 [2] is reported as 24.7 µM (active).

For CN(C)c1cccc(O)c1, the AC50 [1] was 1.34 µM (active) and the outcome [2] was “inactive”.

With CCOc1ccc(N=Nc2ccc(C=Cc3ccc(N=Nc4ccc(OCC)cc4)cc3S(=O)(=O)O)c(S(=O)(=O)O)c2)cc1 the AC50 [1] was 30.2 µM (active) and the AC50 [2] was 89.1 µM (active).

For CC(C)NCC(O)COc1ccc(CC(N)=O)cc1 (configuration not stated), the outcome [1] was “inactive”.

In the case of CS(=O)(=O)OCCCCOS(C)(=O)=O, the outcome [3] is reported as “inactive”, the AC50 [4] is reported as 38.7 µM (active) and the outcome [5] is reported as “inactive”. The outcome [6] was “inactive”, the outcome [7] was “inactive” and the outcome [8] was “inactive”. For the same compound, the outcome [9] was “inactive”, the outcome [10] was “inactive” and the outcome [11] was “inactive”. The outcome [12] was “inactive”, the outcome [13] was “inactive” and the outcome [14] was “inactive”. For the same compound, the outcome [15] was “inactive”, the outcome [16] was “inactive” and the AC50 [17] was 47.1 µM (active). The AC50 [1] was 30.6 µM (active), the outcome [2] was “inactive” and the outcome [18] was “inactive”. The AC50 [19] was 36.3 µM (active) and the AC50 [20] was 5.25 µM (active).

With O=C1OC[C@H](Cc2cccc(O)c2)[C@H]1Cc1cccc(O)c1 the AC50 [1] was 7.74 µM (active).

For CC(C)CCCCCCCCCCCCCCC(=O)O, the AC50 [1] was 43.8 µM (active).

With C=C1CC[C@H](O)C/C1=C/C=C1\CCC[C@]2(C)[C@@H]([C@H](C)/C=C/[C@H](C)C(C)C)CC[C@@H]12 the AC50 [1] was 41.3 µM (active) and the AC50 [2] was 78.7 µM (active).

With Oc1ccc2cc(SSc3ccc4cc(O)ccc4c3)ccc2c1 the AC50 [1] was 2.45 µM (active) and the AC50 [2] was 74.3 µM (active).

In the case of Cc1cc(S(=O)(=O)O)ccc1N=Nc1c(O)ccc2ccccc12, the AC50 [1] is reported as 35 µM (active) and the AC50 [2] is reported as 24 µM (active).

In the case of O=C(Nc1ccc2c(O)c(N=Nc3ccc(N=Nc4ccc(S(=O)(=O)O)cc4)cc3)c(S(=O)(=O)O)cc2c1)c1ccccc1, the AC50 [1] is reported as 32.7 µM (active) and the AC50 [2] is reported as 14.4 µM (active).

In the case of Nc1ccc2cc(S(=O)(=O)O)cc(O)c2c1N=Nc1ccccc1C(F)(F)F, the AC50 [1] is reported as 20.2 µM (active) and the AC50 [2] is reported as 31.1 µM (active).

In the case of CC(CN=Cc1ccccc1O)N=Cc1ccccc1O (configuration not stated), the AC50 [1] is reported as 26 µM (active).

With CCc1cc(C(C)(C)C)c(O)c(C(C)(C)C)c1 the AC50 [1] was 4.83 µM (active) and the AC50 [2] was 24.3 µM (active).

For CCOC(=O)c1ccc(N)cc1, the AC50 [1] was 22.2 µM (active) and the AC50 [2] was 21.1 µM (active).

For CCc1cc(Cc2cc(CC)cc(C(C)(C)C)c2O)c(O)c(C(C)(C)C)c1, the AC50 [1] was 1.8 µM (active) and the AC50 [2] was 11.1 µM (active).

For CCCCCCCCC=CCCCCCCCC1=NCCN1CCO, the AC50 [1] was 37.9 µM (active) and 8.64 µM (active) and the AC50 [2] was 14 µM (active) and 13.8 µM (active).

With CCOc1ccccc1O the AC50 [1] was 19.1 µM (active).

For COc1ccccc1N=Nc1c(S(=O)(=O)O)cc2cc(S(=O)(=O)O)cc(NC(C)=O)c2c1O, the AC50 [1] was 34.8 µM (active) and the AC50 [2] was 12.2 µM (active).

With CCCCCC(C=O)=Cc1ccccc1 the AC50 [1] was 19.4 µM (active) and the AC50 [2] was 88.1 µM (active).

For CCCCCCCCCCCCCCN(CCO)CCO, the AC50 [1] was 44.8 µM (active) and the AC50 [2] was 21.4 µM (active).

With O=C(O)CCCCCCCCC(=O)O the outcome [1] was “inactive” and the outcome [2] was “inactive”.
